# Vaccinia mCherry = vaccinia inhibition (mCherry reporter). Vaccinia virus mCherry reporter infection, fluorescence. Potency, µM (doses to about 36.5 µM), inactives show at the highest dose activity change, negative = inhibition, most hits filed as inhibitors. 310,000 tested, 0.63% active; calls by dose curve; tested in A549 cells; further: nearly all actives have a fitted effect of over 35% in size
# AMA1 RON2 block = inhibitors of Plasmodium falciparum AMA1-RON2 interaction | AlphaScreen AMA1-biotinylated RON2 peptide binding | AID 720542 | 360,000 tested, 0.2% active | Potency, µM (series often up to 58.2 µM), for inactives: top-dose activity change, negative = inhibition, usual class: inhibitors;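 further: 0% = vehicle wells and -100% = peptide control; nearly all actives have a fitted effect of over 45% in size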
#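 AMA1 (3D7) with his tag at 25 nM final met compounds first, then biotinylated RON2 peptide at 25 nM; detection used donor plus acceptor beads, 10 µg/mL apiece, read by AlphaScreen after 30 min at room temperature.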
# Pf growth 96h = inhibits malaria parasite growth, 96 h | 320,000 tested, 6.9% active | P. falciparum luciferase reporter growth, 96 h | Potency, µM (top dose mostly 28.7 µM), for the others: at the top dose activity change, negative = inhibition, usual class: inhibitors
#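 96 h incubation, 37 C, 5% CO2, of luciferase-reporter P. falciparum-infected RBCs (2% hematocrit, 0.05% parasitemia final) with test compounds; endpoint luminescence.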
# Pf growth 48h = inhibits P. falciparum growth in the first generation, 48 h. P. falciparum luciferase growth in erythrocytes, 48 h. 310,000 tested, 5.9% active. Potency, µM (doses to about 28.7 µM), without a hit: at the highest dose activity change, negative = inhibition, hits mostly inhibitors
#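 Firefly luciferase activity from engineered P. falciparum reports growth; inhibitors lower the luminescent signal. Cultures contained 2% hematocrit erythrocytes at 0.1% final parasitemia.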
# VACV Venus inh = vaccinia inhibition (Venus reporter); 330,000 tested, 0.46% active; Potency, µM (highest dose often 36.5 µM), inactives show top-dose activity change, negative = inhibition, most hits filed as inhibitors; AID 720580; Vaccinia virus Venus reporter expression, fluorescence; calls by dose curve; tested in A549 cells; further: nearly all actives have a fitted effect of over 30% in size
# The depositor's hits bear a star; i = inactive; ? = inconclusive; · = not tested or not shown; [ ] = dose if it differs, or a comment. Only some compounds are listed: those with a hit (about 8.7% of all), similar ones and a draw of the others. Unless noted, the call rests on the fitted dose curve; in most records, active means well fitted curve in the direction sought with a large enough effect; inconclusive means small, poorly fitted or top-dose-only effect, or another doubt; inactive means no such curve, though single readings can be large; an effect the other way counts as inactive or inconclusive. Unless noted, on the % scale 0 is the no-effect control and ±100 the full control effect; potency means the concentration at half of the fitted maximal effect.
SMILES,Vaccinia mCherry,AMA1 RON2 block,Pf growth 96h,Pf growth 48h,VACV Venus inh
O=C(Cc1ccccc1)NC1CC(=O)N(c2ccccc2)C1 (stereo not given),-4%[7.34 µM],·,·,·,-11%[7.34 µM]
C[C@@]12C(=O)N(c3cccc(Cl)c3)C(=O)N1[C@@H]1c3ccccc3OC[C@@H]1[C@H]2c1ccccc1,i,-2%,·,·,0%
COc1ccc(S(=O)(=O)N2CCC(C(=O)Nc3ccc(F)cc3)CC2)c2cccnc12,-3%,5%,0%,1µM*,4%
Cc1nnc(SCC(=O)N2CC(=O)Nc3ccccc32)n1Cc1ccccc1,0%,-15%,-3%,?,-1%
COc1ccc(-c2cc(C)no2)cc1S(=O)(=O)N1CCOc2ccc(Cl)cc21,-10%,0%,10µM*,?,1%
COc1cc(/C=C/C(=O)Nc2ccc3[nH]c(=O)[nH]c3c2)cc(OC)c1OC,i,12%,-10%,10µM*,-3%
COc1cc2nc(N(CCCN(C)C)C(=O)c3ccc(C(=O)c4ccccc4)cc3)sc2cc1OC,-24%,?,?,?,-14%
Cc1ccc(C)c(NC(=O)Cn2cc(S(=O)(=O)Cc3cccc(Cl)c3)c3ccccc32)c1,-15%,·,·,·,-4%
COc1cccc(-n2c(/C=C/c3ccc(O)c(O)c3)nc3ccccc3c2=O)c1,?,-6%,9.3µM*,?,396%
CC(NCc1ccccc1Cl)C(O)c1ccccc1 (stereo not given),-3%,0%,7.4µM*,9.3µM*,-13%
Cc1nn2c(=O)cc(CSc3ccccc3NC(=O)c3ccccc3F)nc2s1,-7%,-6%,62%,-2%,0%
O=C(O)c1cccc(N2C(=O)C3CC=C(Cl)CC3C2=O)c1 (stereo not given),-5%,-3%,10µM*,·,-1%
Cc1cccc(C(c2sc3nc(-c4ccco4)nn3c2O)N2CCN(c3ccccc3F)CC2)c1 (stereo not given),-8%,·,·,·,-7%
CCCCCOC(=O)c1ccc(NC(=O)c2ccco2)cc1,-16%,-7%,3%,1.3µM*,-8%
c1ccc(-c2ccc(CN3CCSCC3)cc2)cc1,i,-14%,13µM*,262%,-14%
CC1CC(C)CN(CCCNC(=O)CN2C(=O)c3cccnc3Oc3ccc(Cl)cc32)C1 (stereo not given),-9%,-3%,?,10µM*,?
CC(NC(=O)CCCc1nnc2n(C)c(=O)c3sccc3n12)c1ccccc1 (stereo not given),·,-1%,13µM*,15%,·
O=C(CC1SC(=Nc2ccc(OC(F)F)cc2)N(CCC2=CCCCC2)C1=O)Nc1ccccc1F (stereo not given),-19%,-8%[2.32 µM],2.6µM*,10µM*,-21%
Cc1cccc(N2C(=O)N3[C@@H]4c5ccccc5OC[C@@H]4[C@@H](c4ccccc4)[C@]3(C)C2=O)c1,-4%,-11%,12µM*,?,-10%
Cn1c(-c2ccccc2)cnc1NCc1cc(Cl)ccc1O,0%,-29%,-17%,12µM*,-14%
N#Cc1ccc(-c2csc(NNC(=O)c3ccccc3)n2)cc1,?,82%,3.7µM*,12µM*,12%
C=CCn1c(N)c(C(=O)OCCC)c2nc3ccccc3nc21,-13%[1.46 µM],0%,?,0%,-29%
O=C(CC1C(=O)NCCN1Cc1ccc(-c2ccccc2)cc1)NC1CCC1 (stereo not given),-9%,6%,11%,?,-18%
Clc1ccc(-c2c[n+](Cc3ccc(Cl)cc3Cl)c3n2CCCCC3)cc1,·,-3%,0.17µM*,1.7µM*,·
COc1ccc(S(=O)(=O)N2CCc3ccccc32)cc1C(=O)Nc1ccc(C(N)=O)cc1,·,0%,7.4µM*,?,·
SMILES,Vaccinia mCherry,AMA1 RON2 block,Pf growth 96h,Pf growth 48h,VACV Venus inh
Cc1ccc2[nH]c(CSc3nnc(NC(=O)COc4ccccc4F)s3)cc(=O)c2c1,-6%,·,·,·,4%
CCC(C)NC(=O)C1CCCN(c2nc(C)cc(OC)n2)C1 (stereo not given),·,2%,44%,-27%,-19%
CC1CCCN(CC(=O)Nc2ccc(S(=O)(=O)N3CCCCCC3)cc2)C1 (stereo not given),-12%,28%,-17%,-25%,-29%
O=C(c1cccc(N2C(=O)C3CC=CCC3C2=O)c1)N1CCN(c2ccccc2)CC1 (stereo not given),-8%,4%,?,12µM*,1%
O=C1C=C(c2c(O)ccc3ccccc23)c2ccccc2C1=O,10µM*,?,·,·,11µM*
COC(=O)C1=C(c2ccc(C(C)=O)cc2)C[C@@H]2CC[C@H]1N2C(=O)NC1CC1,i,-3%,14%,-5%,-10%
COc1ccc(N(C(=O)c2ccc(OC)c(OC)c2)S(=O)(=O)c2ccc(Cl)cc2)cc1,-3%,·,·,·,10%
O=C(Nc1nc(-c2ccc(S(=O)(=O)N3CCCCCC3)cc2)cs1)c1ccccc1,·,11%,1%,·,·
CC(C)Cc1nn2c(=O)cc(COC(=O)c3ccc4c(c3)OCO4)nc2s1,-6%,·,·,·,0%
CCOc1ccc(NC(=S)Nc2ccc3nsnc3c2)cc1,-14%,-3%,74%,?,-11%
C=C[C@@H]1CN2CC[C@H]1C[C@H]2[C@H](O)c1ccnc2ccccc12,·,·,0.054µM*,0.13µM*,·
Oc1ccccc1N=N/C(=N/Nc1ccccc1O)c1ccccc1,?,9%,8.3µM*,4.1µM*,4%
COc1ccc(CCNC(=O)CCCCn2c(=O)c3ccccc3n(CC(=O)Nc3ccc(C)cc3C)c2=O)cc1OC,-19%,·,·,·,-12%
COc1ccc(-c2cnnc(N/N=C/c3ccc(-c4ccc([N+](=O)[O-])cc4)o3)n2)cc1,·,-2%,8%,2.9µM*,·
CC(C)CNc1cc(N2CCCC2)ccc1[N+](=O)[O-],-6%,-27%,103%,17%,-20%
S=C(Nc1ccc(Cl)cc1)NC1CC2CCCC(C1)N2C1CC1 (stereo not given),-11%,-2%,10µM*,10µM*,-25%
CCN(CC)c1ccc(C(=C2C=CC(=[N+](CC)CC)C=C2)c2ccc(N(CC)CC)cc2)cc1,·,2.2µM*,·,·,·
COc1cc(C2=Nc3ccc(Br)cc3C(c3ccccc3)N2CC(=O)NN)cc(OC)c1OC (stereo not given),-20%,49%,?,8.3µM*,-8%
CCNC(=O)c1cc(NC(=O)COC)cc2nc(-c3ccncc3)n(C)c12,-13%,·,·,·,-9%
COc1cccc(C2C(C#N)=C(N)SC(c3ccccc3)C2[N+](=O)[O-])c1 (stereo not given),-14%,-5%,19%,10µM*,-12%
CCC(C)Sc1cccc(-c2nc3ccc(C)cn3c2NCc2ccccc2)c1 (stereo not given),-26%,-4%,13µM*,3.3µM*,?
CCOc1cc(Br)ccc1S(=O)(=O)N1CC(C)OC(C)C1 (stereo not given),-10%,?,·,?,-16%
O=C(NCC1CCCN(Cc2ccccc2F)C1)c1cccc(C(F)(F)F)c1 (stereo not given),·,1%,12µM*,-5%,·
CCOC(=O)c1ccccc1NC(=O)CN(c1cc(C(F)(F)F)ccc1Cl)S(C)(=O)=O,-13%,·,·,·,-5%
[O-][N+]1=c2ccc(Nc3ccccc3)cc2=NC12CCCCC2,?,?,·,9.3µM*,?

# Bioassay records: PubChem BioAssay, National Center for Advancing Translational Sciences (NCATS)
